In ChEMBL document CHEMBL3433997, “St. Jude Leishmania screening dataset” (2016):

How the values were obtained:
Format in all cases: functional
[1] = target: Solute carrier family 2, facilitated glucose transporter member 1 (Homo sapiens) (UniProt P11166); test: ST_JUDE_LEISH: Cytotoxicity at 2uM final concentration against transgenic Leishmania Mexicana promastigotes LmGLUT1 that are glucose transport deficient and complemented with the human glucose transporter GLUT1. Activity is measured by DNA content using SYBR green in vitro
[2] = target: Hexose transporter 1 (Plasmodium falciparum) (UniProt O97467); test: ST_JUDE_LEISH: Cytotoxicity at 2uM final concentration against transgenic Leishmania Mexicana promastigotes LmPfHT that are glucose transport deficient and complemented with the Plasmodium falciparum hexose transporter. Activity is measured by DNA content using SYBR green in vitro
[3] = target: Glucose transporter (Leishmania mexicana) (UniProt O61059); test: ST_JUDE_LEISH: Cytotoxicity at 2uM final concentration against transgenic Leishmania Mexicana promastigotes LmGT2 that are glucose transport deficient and complemented with the L. Mexicana glucose transporter 2. Activity is measured by DNA content using SYBR green in vitro

Solute carrier family 2, facilitated glucose transporter member 1 (Homo sapiens), sequence (P11166 whole entry): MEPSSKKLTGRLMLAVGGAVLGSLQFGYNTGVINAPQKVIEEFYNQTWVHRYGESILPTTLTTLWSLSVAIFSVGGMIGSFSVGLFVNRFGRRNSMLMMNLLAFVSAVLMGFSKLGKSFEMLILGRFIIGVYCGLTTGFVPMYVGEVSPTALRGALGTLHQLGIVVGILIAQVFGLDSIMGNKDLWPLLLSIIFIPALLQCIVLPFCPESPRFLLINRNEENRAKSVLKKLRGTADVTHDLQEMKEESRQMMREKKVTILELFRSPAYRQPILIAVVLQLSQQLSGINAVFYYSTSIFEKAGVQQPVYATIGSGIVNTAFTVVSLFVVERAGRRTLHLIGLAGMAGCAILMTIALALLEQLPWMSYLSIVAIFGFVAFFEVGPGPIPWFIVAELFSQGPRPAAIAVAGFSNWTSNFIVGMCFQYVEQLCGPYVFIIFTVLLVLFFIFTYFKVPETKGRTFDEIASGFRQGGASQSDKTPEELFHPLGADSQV

SMILES | inhibition [1] [%] | inhibition [2] [%] | inhibition [3] [%]
CCCCN1CC[C@@H](CCC(O)c2cc(OCCC)nc3ccc(OC)cc23)[C@@H](CC)C1 (some centres undefined) | -0.6 | -1.53 | -1.52
COc1ccc2ccccc2c1CCCCN1CCN(CC(c2ccc(F)cc2)N2CCN(C(C)C)CC2)CC1 (centres undefined) | 17.9 | 9.64 | 12.3
Cc1cccc2nc(-c3ccc(-c4ccc(NC(=O)NCc5ccccc5)cc4)s3)[nH]c12 | 3.85 | 4.61 | 1.02
Cc1nc2ccc(Nc3nccc(-c4c(-c5cccc(NC(=O)c6c(F)cccc6F)c5)nn5ccccc45)n3)cc2nc1C | 2.58 | 4.37 | -1.39
CCc1cn2c3c(cc(C(=O)N[C@@H](Cc4ccccc4)[C@H](O)CNC4CCOCC4)cc13)N(C)S(=O)(=O)C2 | 0.25 | 1.65 | -0.23
Oc1ccc(CCNc2nc(NCc3ccccc3-c3cccc(Cl)c3)nc(N3CCNCC3)n2)cc1 | -2.47 | -1.9 | -2.27
N=C(NCC1CC1c1ccccc1)c1cccc(C(=N)NCC2CC2c2ccccc2)n1 (centres undefined) | 5.1 | 5.88 | 6.3
CC(C)(C)c1ccc(CNC(=O)/C=C/c2ccc(-c3nc4cc(C(C)(C)C)ccc4[nH]3)cc2)cc1 | 2.35 | 3.4 | 4.02
O=[N+]([O-])c1cc2c(cc1C=NNc1nc(=Nc3ccccc3)[nH]c(=Nc3ccccc3)[nH]1)OCO2 | 1.53 | 1.47 | -2.69
Cc1nnc2c(NC(=O)NC3CCCC3)cc3cc(-c4ccc(CN5CCCCC5)cc4)ccc3n12 | 1.79 | 1.94 | 0.13
O=C(NC1CCCCC1)N(Cc1cccc(-c2ccc(CNCCc3ccccc3)cc2)c1)C1CCN(Cc2ccccc2)CC1 | 6.68 | 6.86 | 4.45
COc1cc2cc(Cc3cnc(N)nc3N)ccc2c(OC)c1OC | 0.96 | -0.27 | 1.56
COc1ccc(CNC(=N)Nc2nc(-c3ccc(OCCCn4ccnc4)cc3)cs2)cc1 | 10.6 | 7.44 | 2.73
CC(O)C1CCCCN1C(=O)c1cccc(-c2ccc(-c3nc4ccccc4[nH]3)s2)c1 (centres undefined) | 3.87 | 5.96 | 5.38
Cc1ccccc1C1CCN(C2CCC(NC(=O)/C=C/c3cccc(Cl)c3F)CC2)CC1 (centres undefined) | 3.45 | 1.79 | 1.85
Cc1cc(-c2cccc(CNC3CCN(C)CC3)c2)ccc1S(=O)(=O)NCCc1ccccn1 | 0.29 | -0.31 | 0.73
CCCCC(=O)Nc1nonc1-c1ccc(OCC)c(OCC)c1 | -0.29 | -0.24 | -4.47

SMILES | inhibition [1] [%] | inhibition [2] [%] | inhibition [3] [%]
COc1ccc(C2C(C(=O)OC3CCCCC3)=C(C)NC3=C2C(=O)CCC3)cc1Br (centres undefined) | 0.38 | -0.1 | 1.36
Cc1nc2nc(N)nc(N)c2c(C)c1Cc1ccc(O)cc1 | -0.09 | -2.78 | 4.5
CO/C(=C\C=C\c1cc2cc(Cl)c(Cl)cc2[nH]1)C(=O)NC1CCN(CCOc2ccccc2)CC1 | 8.51 | 7.84 | 0.9
CCOC(=O)c1cccc(NC(=O)Nc2cccc(-c3ncc(OCCCN)c4c3nc(-c3nonc3N)n4CC)c2)c1 | 2.41 | 3.25 | 3.37
Cc1ccc2[nH]c(C)cc(=NN=CC=Cc3ccccc3)c2c1 | -0.92 | 1.15 | -6.67
CNCCNCc1cccc(-c2cccc(-c3nc4cc(C(F)(F)F)ccc4[nH]3)c2)c1 | 2.15 | 1.32 | 0.13
COc1cc(C(=O)NC2CC(C)(C)N(C)C(C)(C)C2)ccc1-c1nc2cc(Cl)c(Cl)cc2[nH]1 | -0.5 | 1.21 | 3.3
COc1cc(C)nc2ccc(NC(=O)Nc3cccc4ccccc34)cc12 | 3.38 | 5.33 | 3.45
CN(Cc1cc(C(F)(F)F)cc(C(F)(F)F)c1)C(=O)C(Cc1ccc(F)cc1)C1CCCNC1 (centres undefined) | 6.71 | 4.23 | 6.9
CC(C)C(C(=O)n1cc2c(ccc3nc(N)nc(N)c32)n1)C(C)C | 8.32 | 11 | 3.51
CC(C)(C)NC(=O)c1ccc(Oc2ccc(OC(F)(F)F)cc2)c(NC(=O)C(C)(C)C)c1 | -3.08 | -1.32 | -2.26
COc1ccc(Nc2cc(C)nc(Nc3ccc(NC(C)=O)cc3)n2)cc1 | 47 | 67.4 | 32.2
O=C(Nc1ccon1)c1cc(-c2cccnc2)nc2ccc(Cl)cc12 | 5.01 | 3.36 | 3.02
CCCCN(CCCC)C(=N)c1cccc2c1CCCC2 | 2.36 | 3.35 | 2.45
N=C(N)Nc1ccc(CCc2ccc(NC(=N)N)cc2)cc1 | 4.14 | 4.16 | 2.91
CCC(C)(CC)C(=O)n1ncc2c3c(N)nc(N)nc3ccc21 | 65.8 | 79.2 | 58.6
